Source: PubChem
Only some compounds are listed: those with a hit (about 8% of all), similar ones and a draw of the others.
SW480 rerep – DNA re-replication induction in SW480 cells; AID 624297; Potency, µM (titrated, usually from 46.1 µM), without a hit: at the highest dose re-replication activation, hits mostly activators; 340,000 compounds, 1.8% hits; SW480 DNA re-replication, Hoechst DNA content imaging, 48 h; note: % of control where 0% means no effect; nearly all actives have a fitted effect of over 55% in size
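Per well, 250 cells were exposed to pinned compound for 48 hr. Nuclear DNA was visualised with Hoechst (40 min, 37 C) and total object intensity recorded by fluorescence scanning.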
KB-V1 cytotox – KB-V1 MDR subline cytotoxicity; KB-V1 MDR cells viability, CellTiter-Glo, 72 h; 400,000 compounds, 3.4% hits; Potency, µM (series often up to 46.1 µM), usual class: cytotoxic; note: % is set by controls: 0 for no effect and ±100 for the full control effect; nearly all actives have a fitted effect of over 60% in size
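Readout: CellTiter-Glo luminescence, 10 min after addition. Cells: KB-V1 MDR subline, 72 h at 37 degrees C with compound. Analysis: corrected, normalized data fitted to concentration-effect curves.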
KB-3-1 cytotox – KB-3-1 parental cell cytotoxicity; KB-3-1 viability, CellTiter-Glo ATP luminescence, 72 h; Potency, µM (titrated, usually from 46.1 µM), hits mostly cytotoxic; 400,000 compounds, 1.4% hits; AID 1347075; note: % is set by controls: 0 for no effect and ±100 for the full control effect; nearly all actives have a fitted effect of over 60% in size
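Viability of parental KB-3-1 cells, measured by CellTiter-Glo luminescence, followed a 72 h incubation at 37 °C with pinned compounds in phenol-red-free DMEM containing 10% FBS.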
HT1080NT lethal – kills 2HG-producing HT-1080-NT fibrosarcoma cells; 360,000 compounds, 1.6% hits; Potency, µM (top dose mostly 46.1 µM), for the others: at the highest dose activity, negative = less viability, usual class: cytotoxic; AID 686970; HT-1080-NT fibrosarcoma viability, CellTiter-Glo ATP luminescence, 48 h;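 note: NT is the 2HG producing partner of a matched IDH1 knockdown line; 0% = DMSO-treated cells and -100% = media-only wells without cells; nearly all actives have a fitted effect of over 55% in size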
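HT-1080-NT fibrosarcoma cells (2HG-overproducing), 750 cells/well in RPMI with 5% FBS, dosed after 2 h and incubated 48 h at 37C. CellTiter-Glo luminescence normalized to DMSO and no-cell wells; concentration-response curves fitted and classed.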
HT1080 IDH1KD tx – kills HT-1080 cells with IDH1 knockdown; 360,000 compounds, 2% hits; HT-1080 IDH1 knockdown viability, ATP luminescence, 48 h; Potency, µM (series often up to 46.1 µM), without a hit: top-dose activity, negative = toxicity, most hits filed as cytotoxic;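 note: 0% = DMSO wells and -100% = cell-free medium wells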
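Knockdown cells (IDH1KD HT-1080) received compounds 2 h after plating at 750 cells/well and were kept 48 h at 37 °C in 5% FBS RPMI. A CellTiter-Glo luminescence read gave % activity for curve fitting.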
MCF10A rereplic – inducers of DNA re-replication in MCF 10A breast cells | MCF 10A DNA re-replication, Hoechst nuclear intensity, 48 h | Potency, µM (doses to about 46.1 µM), for the others: at the highest dose activity, positive = re-replication, actives largely listed as activators | 350,000 compounds, 2.9% hits; note: % of control where 0% means no effect; nearly all actives have a fitted effect of over 50% in size
Starred values were filed as active, the others as inactive; i = inactive; ? = inconclusive; . = not tested or not shown; ! = a repeat was not active; [ ] = dose if it differs, or a comment. Calls come from the whole dose curve; as a rule, active = well fitted curve in the direction sought with a large enough effect; inconclusive = small, poorly fitted or top-dose-only effect, or another doubt; inactive = no such curve, though single readings can be large; an effect the other way counts as inactive or inconclusive. Potency is the fitted concentration of half-maximal effect.

SMILES	SW480 rerep	KB-V1 cytotox	KB-3-1 cytotox	HT1080NT lethal	HT1080 IDH1KD tx	MCF10A rereplic
Oc1cccc2oc(=S)[nH]c12	-12%	i	i	0%	-12%	-12%
Clc1ccc(C2=Nn3c(nnc3-c3n[nH]c4c3CCC4)SC2)cc1Cl	?	4.6µM*	?	-29%	?	?
Nc1nc(Nc2ccc(Cl)cc2)nc2ccccc12	-7%	18µM*	i	-11%	-14%	27%
C/C(N)=C(/C#N)C(=O)CSc1nn(-c2ccc(Cl)cc2)c(=S)s1	?	i	i	-1%	-10%	?
COc1ccc(NC(=O)Nc2nnc(C(C)C)s2)cc1	-9%	16µM*	?	-3%	-12%	-2%
CCC(=O)NC(c1cccs1)c1cc([N+](=O)[O-])c2cccnc2c1O (stereo unspecified)	?	i	i	?	13µM*	-4%
Cc1ccc(-n2ncc3c(N4CCN(c5ccccc5)CC4)ncnc32)c(C)c1	8%	2.3µM*	?	-2%	-5%	?
COc1ccc(-c2cc(-c3c(O)c(OC)c4occc4c3OC)[nH]n2)cc1	?	13µM*	?	?	?	?
CC(C)(C)[C@H]1C=C(C(=O)N2CCOCC2)O[C@@H](OCCCCO)C1	-1%	i	i	-2%	-2%	10%
CCc1ccc(C(C(=O)NC2CCCC2)N(CCOC)C(=O)CCC(=O)Nc2cc(C)on2)cc1 (stereo unspecified)	12%	i	i	-17%	6%	17%
Cn1cc(CN(Cc2ccccn2)C[C@@H]2CCC(=O)N2)c(-c2ccccc2F)n1	-12%	i	i	18%	12%	21%
O=C(Nc1ccc2oc(-c3ccc4ccccc4c3)nc2c1)c1ccc2c(c1)OCCO2	?	2.6µM*	i	?	?	12%
Cn1c(SCC(=O)N2CCCC2)nnc1-c1ccc(S(=O)(=O)N2CCCC2)cc1	-2%	i	i	9%	1%	2%
O=c1oc(-c2ccccc2NS(=O)(=O)c2ccccc2)nc2ccccc12	-9%	i	i	-2%	-6%	9%
COc1ccc2[nH]c(C(=O)N/N=C/c3ccc(OC)c(O)c3)cc2c1	12µM*	9.2µM*	6.5µM*	0.58µM*	1.2µM*	2.1µM*
CCCc1nnc(NC(=O)c2cccc(OC)c2)s1	-4%	18µM*	i	5%	20%	4%
Cn1c(=O)[nH]c(=O)c2c1nc(SCCO)n2CC(O)COc1ccccc1 (stereo unspecified)	0%	i	i	17%	7%	-1%
COc1cccc(-n2nnnc2SCC(=O)N2CCCc3ccccc32)c1	12µM*	i	i	-9%	5%	?
COC(=O)NC(NC(=S)Nc1ccc([N+](=O)[O-])cc1)C(Cl)(Cl)Cl (stereo unspecified)	16%	21µM*	?	-10%	-6%	23%
CC(C)c1ccc(/C=N/n2nnnc2Nc2ccccc2)cc1	-5%	i	i	2%	1%	0%
CC(=O)c1ccc(S(=O)(=O)NCCC(=O)OCC(=O)N(Cc2ccccc2)C(C)(C)C)cc1	-3%	21µM*	i	-2%	-4%	5%
O=C(COc1ccccc1)N(CCc1ccccc1)c1nc(-c2ccc(F)cc2)cs1	11%	15µM*	i	19%	21%	28%
COc1cc(OC)c(NS(=O)(=O)c2ccc3c(c2)NC(=O)CCS3)cc1Cl	.	?	18µM*	.	.	.
CCCCC[C@H](O)/C=C/[C@H]1CCC(=O)[C@@H]1CCCCCCC(=O)N1CCCCC1CO (stereo partly specified)	3%	i	i	16µM*	13µM*	?
O=C(c1cccn2c(=O)c3ccccc3nc12)N1CCN(Cc2ccc3c(c2)OCO3)CC1	-1%	i	i	13%	-4%	28%
SMILES	SW480 rerep	KB-V1 cytotox	KB-3-1 cytotox	HT1080NT lethal	HT1080 IDH1KD tx	MCF10A rereplic
Cc1cc(C)cc(NC(=O)CSc2ccc(-c3cccs3)nn2)c1	17%	i	i	-19%	-28%	11%
CCOC(=O)[C@]12CCC=C1N(Cc1cccc3ccccc13)C(=O)[C@H](CC(=O)NCc1cccs1)C2	.	?	?	?	-30%	.
CC(O)(c1ccccc1)c1nc(-c2ccc(F)c(Cl)c2)cs1 (stereo unspecified)	.	i	i	?	?	.
Cn1c(=O)cc(OCCCC(=O)NC2CCCC2)c2ccccc21	-1%	15µM*	i	?	-27%	?
O=C(COC(=O)c1cc([N+](=O)[O-])ccc1Cl)NCCc1ccccc1	-3%	i	i	0%	16%	2%
O=[N+]([O-])c1ccccc1-n1cnc2ccccc21	0%	i	i	-17%	1%	4%
CC(=O)c1ccc(Oc2cc(-c3ccccc3)nc(-c3ccccc3)n2)cc1	21µM*	?	?	20%	?	1%
CCNC(=S)N/N=C1\C(=O)c2cccc3cccc1c23	-3%	i	i	4%	2%	21µM*
CCOc1ccc(S(=O)(=O)N(CC(N)=O)c2ccc(C)cc2)cc1	1%[9.22 µM]	i	i	-1%	-5%	2%
COc1ccc(S(=O)(=O)N(CC(=O)N2CCOCC2)c2ccc(F)cc2)cc1OC	-10%	i	i	7%	2%	-7%
CCc1ccccc1NC(=O)CN(C)C(=O)CSc1nn(-c2ccccc2)c(=S)s1	?	i	i	4%	5%	-7%
C[C@@H]1CC=C[C@H]2[C@H]1C(=O)N(Cc1ccccc1)[C@H]2c1ccc(-c2ccoc2)cc1F	3%	i	i	?	-18%	18µM*
Cc1cc(C(=O)Nn2c(C3CCCCC3)nc3ccccc3c2=O)ccc1[N+](=O)[O-]	-3%	i	i	-4%	-2%	?
COc1cc(OC)c2cc(C(=O)N/N=C/c3cccc(OC)c3O)[nH]c2c1	3.3µM*	?	?	?	9.2µM*	18%
Cc1c(C(=O)NCc2ccc3c(c2)OCCO3)sc(=O)n1Cc1cccc(C(F)(F)F)c1	.	7.3µM*	?	-26%	?	.
C[C@@H](C(=O)NCc1ccccn1)[C@H]1C[C@]1(C)[C@H](NC(=O)OCc1ccccc1)c1ccccc1	-2%	?	i	-9%	1%	21µM*
CCCc1[nH]nc2c1C(c1ccsc1)C(C#N)=C(N)O2 (stereo unspecified)	4%	i	i	?	21µM*	34%
COc1ccccc1N1CCN(C(=O)c2cc3c(C)nc4ccccc4c3o2)CC1	0%	?	?	?	-24%	22%
CCCC(C)NNC(=O)c1cc2ccccc2[nH]1 (stereo unspecified)	0%	i	i	-1%[9.24 µM]	-5%	1%
COC(=O)c1cc(CSc2nc3ccccc3[nH]2)oc1C	-7%	2.9µM*	21µM*	0%	-4%	-3%
